RGS16-Gao HTS – RGS16-Galphao interaction regulator (human); bead-based flow cytometry RGS16-Galphao binding, fluorescence; actives lie on both sides; binding response (% of control), % at 10 µM; 0.38% of 220,000 active;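 also: Galphao activated by GDP with aluminum fluoride before binding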
RGS8-Gao – modulates binding of RGS8 to human Galphao; P09471; multiplexed bead flow cytometry; actives lie on both sides; response (percent of control binding), % at 10 µM; 0.34% of 220,000 active; AID 1423; in the data active = response below about 60% or above about 140%; inactive = in between;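 also: Galphao activated as the GDP aluminium fluoride complex binding bead-coupled RGS8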
Target sequence (P09471 whole entry, looked up): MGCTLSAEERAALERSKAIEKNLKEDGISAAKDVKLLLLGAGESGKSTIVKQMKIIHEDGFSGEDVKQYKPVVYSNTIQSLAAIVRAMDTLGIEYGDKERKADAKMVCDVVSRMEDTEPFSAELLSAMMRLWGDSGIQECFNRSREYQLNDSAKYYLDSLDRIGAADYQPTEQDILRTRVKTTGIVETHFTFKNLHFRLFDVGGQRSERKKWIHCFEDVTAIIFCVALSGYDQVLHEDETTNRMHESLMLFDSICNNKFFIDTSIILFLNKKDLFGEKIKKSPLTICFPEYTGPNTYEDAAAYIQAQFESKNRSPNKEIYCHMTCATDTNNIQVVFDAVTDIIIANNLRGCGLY
GSH bead fluor – GSH bead compound fluorescence profile; GSH beads flow cytometry, compound fluorescence 488/530 nm; hits give high values; fluorescence (KMESF) at 10 µM; 0.25% of 190,000 active; in the data active = fluorescence above about 89;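 also: glutathione beads carrying GST-tagged Bcl family fusion proteins plus one bare bead set; values are compound well signal with DMSO vehicle wells as background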
Avidin fluor – compound fluoresces at 488/530 nm on avidin beads. compound fluorescence 488/530 nm, flow cytometry; hits give high values. fluorescence (KMESF) at 10 µM. 0.38% of 220,000 active; in the data active = fluorescence above about 47
RGS7-Gao – human RGS7-Galphao interaction regulation; P09471; Multiplexed bead flow cytometry, RGS7-Galphao binding; actives lie on both sides; binding response (% of control), % at 10 µM; 0.35% of 220,000 active; in the data active = binding response below about 49% or above about 150%; inconclusive = no clear call, values can overlap the other calls; inactive = in between;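 also: fluorescent Galphao held in activated GDP-AlF4 state binding bead-coupled RGS7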
RGS4-Gao reg – modulates binding of RGS4 to human Galphao | 0.33% of 220,000 active | binding response (% of control), % at 10 µM | P09471 | Multiplexed bead flow cytometry; actives lie on both sides; in the data active = binding response below about 49% or above about 150%; inactive = in between;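 also: fluorescent Galphao activated with aluminum fluoride binding bead-coupled RGS4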
RGS-Gao – RGS4-Galphao interaction regulator (human). shares compounds with RGS16-Gao HTS. multiplexed bead flow cytometry, RGS–Galpha-o binding. RGS4–Galpha-o binding response, % at 10 µM. 99% of 1,600 active. AID 1504;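 also: fluorescently labeled Galpha-o bound to GDP with aluminium fluoride binding biotinylated RGS beads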
Biotin-avidin – counter-screen: compounds disrupting biotin binding to avidin beads; shares compounds with RGS16-Gao HTS; streptavidin beads, fluorescein-biotin binding, flow cytometry; inhibition, % at 10 µM; 1,700 tested, under 10 active; AID 1783;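 active = inhibition above 50%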;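 also: median green fluorescence of gated singlet beads compared with DMSO control wells; 0% = DMSO wells and 100% = complete loss of bead fluorescence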
RGS8-Gao single – confirmation of regulators of human RGS8-Galphao interaction | shares compounds with RGS16-Gao HTS | AID 1836 | binding response (% of control), % at 10 µM | bead-based flow cytometry RGS8-Galphao binding, fluorescence; actives lie on both sides | 3% of 1,700 active; in the data active = binding response below about 72% or above about 130%; inactive = in between;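 also: Galphao activated as GDP AlF4 complex before binding bead RGS8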
RGS7-Gao confirm – RGS7-Galphao interaction regulation, single point confirmation; response (percent of control binding), % at 10 µM; 7.8% of 1,700 active; shares compounds with RGS16-Gao HTS; bead-based flow cytometry RGS7-Galphao binding; actives lie on both sides; in the data active = response below about 75% or above about 130%; inactive = in between;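 also: fluorescent Galphao activated with GDP and aluminum fluoride binding bead-coupled RGS7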
RGS16-Gao single – confirmation of regulators of human RGS16-Galphao interaction; shares compounds with RGS16-Gao HTS; bead-based flow cytometry, RGS16-Galphao binding; actives lie on both sides; response (% of control binding), % at 10 µM; 4% of 1,700 active; AID 1838; in the data active = response below about 74% or above about 130%; inactive = in between;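 also: Galphao activated as the GDP aluminium fluoride complex binding bead-coupled RGS16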
RGS4-Gao confirm – RGS4-Galphao interaction regulation, single point confirmation. shares compounds with RGS16-Gao HTS. RGS4-Galphao binding, multiplexed bead flow cytometry; actives lie on both sides. binding response (% of control), % at 10 µM. 4% of 1,700 active. AID 1840; in the data active = binding response below about 74% or above about 130%; inactive = in between
RGS19-Gao single – confirmation of regulators of human RGS19-Galphao interaction. 5% of 1,700 active. shares compounds with RGS16-Gao HTS. response (percent of control binding), % at 10 µM. bead-based flow cytometry RGS19-Galphao binding; actives lie on both sides. AID 1841; in the data active = response below about 50% or above about 160%; inactive = in between;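 also: 100% = no compound control and 0% = blank background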
Target sequence (P09471 whole entry, looked up): as above
Target sequence (P49795 whole entry, looked up): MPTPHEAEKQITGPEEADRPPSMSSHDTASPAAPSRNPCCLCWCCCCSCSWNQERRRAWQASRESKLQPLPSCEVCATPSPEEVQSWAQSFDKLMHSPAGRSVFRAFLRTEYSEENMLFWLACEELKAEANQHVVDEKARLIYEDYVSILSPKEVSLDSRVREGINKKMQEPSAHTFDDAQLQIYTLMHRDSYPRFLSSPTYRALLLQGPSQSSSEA
Active calls of the source: *; [ ] = another dose, or the depositor's remark. Only some compounds are listed: those with a hit (about 1.2% of all), similar ones and a draw of the others. Unless noted, no rule for the calls is given here.

`O=C1CCC(N2C(=O)c3ccccc3C2=O)C(=O)N1` (stereo not drawn) gave RGS16-Gao HTS 49.2, RGS8-Gao 45.8*, GSH bead fluor 14, Avidin fluor 4, RGS7-Gao 22.7*, RGS4-Gao reg 37.3*, Biotin-avidin -2.1, RGS8-Gao single 100.1, RGS7-Gao confirm 99.1, RGS16-Gao single 102.1, RGS4-Gao confirm 103.2 and RGS19-Gao single 99.3.
Screening CCCCOCCCNC(=O)C1CCCCC1 returned RGS16-Gao HTS 66.1, RGS8-Gao 55.0*, GSH bead fluor 31, Avidin fluor 4, RGS7-Gao 50.9, RGS4-Gao reg 83.6, RGS-Gao 83.6*, Biotin-avidin 0.4, RGS8-Gao single 107.2, RGS7-Gao confirm 104.1, RGS16-Gao single 111.2, RGS4-Gao confirm 103.7 and RGS19-Gao single 101.8.
For CCOC(=O)/C(C(=O)Nc1ccccc1Cl)=C1/NC(C)(C)Cc2ccccc21 the results were GSH bead fluor 17, Biotin-avidin 4.9, RGS8-Gao single 95.1, RGS7-Gao confirm 73.2*, RGS16-Gao single 85.9, RGS4-Gao confirm 85.2 and RGS19-Gao single 87.7.
For CCN1CCN(C(=O)NCc2ccccc2)CC1 the results were RGS16-Gao HTS 91.6, RGS8-Gao 92.4, Avidin fluor 6, RGS7-Gao inconclusive and RGS4-Gao reg 88.0.
O=C(NC(=O)c1ccccc1O)c1ccc(C(F)(F)F)cc1 was read as RGS16-Gao HTS 94.4, RGS8-Gao 100.5, Avidin fluor 8, RGS7-Gao inconclusive and RGS4-Gao reg 92.7.
For O=C(CCC1CCCN(C(=O)c2cncs2)C1)NCc1ccc(F)c(F)c1 (stereo not drawn) the results were RGS16-Gao HTS 119.1, RGS8-Gao 94.7, GSH bead fluor 13, Avidin fluor 220*, RGS7-Gao 231.3*[activator], RGS4-Gao reg 108.8, RGS-Gao 108.8*, Biotin-avidin -1.1, RGS8-Gao single 101.4, RGS7-Gao confirm 97.2, RGS16-Gao single 100.2, RGS4-Gao confirm 100.7 and RGS19-Gao single 82.8.
Screening CCOc1ccc(C(=O)Nc2ccccc2N2CCCC2)cc1 returned RGS16-Gao HTS 115, RGS8-Gao 113, GSH bead fluor 27, Avidin fluor 6, RGS7-Gao 117 and RGS4-Gao reg 116.
Screening CCOC(=O)C1CCCN(C(=O)Cn2sc3nc(C)cc(C)c3c2=O)C1 (stereo not drawn) returned RGS16-Gao HTS 17.5*, RGS8-Gao 58.0*, GSH bead fluor 18, Avidin fluor 2, RGS7-Gao 95.3, RGS4-Gao reg 89.5, RGS-Gao 89.5*, Biotin-avidin -1.3, RGS8-Gao single 61.1*, RGS7-Gao confirm 74.9*, RGS16-Gao single 15.6*, RGS4-Gao confirm 73.1* and RGS19-Gao single 15.4*.
`COc1cccc(CNC(=O)CCC2CCCN(C(=O)C3CCOCC3)C2)c1` (stereo not drawn) gave RGS16-Gao HTS 96.3, RGS8-Gao 100.4, GSH bead fluor 15, Avidin fluor 5, RGS7-Gao 94.0 and RGS4-Gao reg 97.3.
Screening CC1=CC(C)(C)Nc2ccccc21 returned RGS16-Gao HTS 13.1*, RGS8-Gao 62.9, GSH bead fluor 13, Avidin fluor 4, RGS7-Gao 73.4, RGS4-Gao reg 76.5, RGS-Gao 76.5*, Biotin-avidin 0.4, RGS8-Gao single 99.9, RGS7-Gao confirm 99.7, RGS16-Gao single 101.6, RGS4-Gao confirm 103.1 and RGS19-Gao single 104.2.
Screening CCOCC(=O)Nc1cccc(C(=O)OCC)c1 returned RGS16-Gao HTS 108.0, RGS8-Gao 104.3, GSH bead fluor 35, Avidin fluor 11, RGS7-Gao 96.0 and RGS4-Gao reg 99.3.
`CCCS(=O)(=O)N1CCN(C(=O)c2cccnc2)CC1` gave RGS16-Gao HTS 72.9, RGS8-Gao 68.0, GSH bead fluor 14, Avidin fluor 6, RGS7-Gao 47.7*, RGS4-Gao reg 56.5 and RGS-Gao 56.5*.
`C=CCN=C(NC#N)SCC(=O)NC(C)(C)C` gave RGS16-Gao HTS inactive, RGS8-Gao 61.1, GSH bead fluor 13, Avidin fluor 5, RGS7-Gao 45.5*, RGS4-Gao reg -27.7*, Biotin-avidin 0.9, RGS8-Gao single 101.8, RGS7-Gao confirm 100.0, RGS16-Gao single 105.9, RGS4-Gao confirm 98.2 and RGS19-Gao single 104.7.
For CCOc1ccc(-n2nc3c(SCCN4CCCC4)nnc(C)c3c2C)cc1 the results were RGS16-Gao HTS 202.2*[activator], RGS8-Gao 121.3, GSH bead fluor 12, Avidin fluor 40, RGS7-Gao 209.8*[activator], RGS4-Gao reg 182.8*[activator], Biotin-avidin -0.5, RGS8-Gao single 99.2, RGS7-Gao confirm 88.2, RGS16-Gao single 96.6, RGS4-Gao confirm 91.4 and RGS19-Gao single 91.6.
Screening O=C(C1=C[C@H](C2CCCCC2)C[C@H](OCCCCO)O1)N1CCN(Cc2ccccc2)CC1 returned RGS16-Gao HTS 98.9, RGS8-Gao 102.0, GSH bead fluor 18, Avidin fluor 6, RGS7-Gao 96.7 and RGS4-Gao reg 100.9.
Cc1ccc(S(=O)(=O)N/N=C\c2cc([N+](=O)[O-])ccc2Cl)cc1 was read as RGS16-Gao HTS 102.6, RGS8-Gao 100.8, GSH bead fluor 34, Avidin fluor 26, RGS7-Gao 104.6 and RGS4-Gao reg 102.4.
